Assay results taken from the supplement of paper PMC7156485.
± gives the standard deviation of the averaged measurements.

Assays:
Conditions in all cases: concentration: 10 µM; 24 h
HCC1569 [1] = experiment: cell number relative to DMSO (% of DMSO); higher = more cells (less growth inhibition / toxicity)
Procedure, shortened: (§1)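 Cell number or H1.0 nuclear intensity appears as percent of the plate control, based on the median of replicates. Measurements came from HCC1569 and TDF cells exposed in triplicate to compounds at 10 µM for 24 h at 37 °C, then imaged in six fields per well at ×10. Positional effects were smoothed out of HCC1569 values.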

TDF [2] = experiment: as above
Procedure, shortened: as §1

TDF [3] = experiment: H1.0 immunofluorescence intensity relative to DMSO (% of DMSO); higher = stronger H1.0 induction, active = 120 or more
Procedure, shortened: as §1

HCC1569 [4] = experiment: H1.0 immunofluorescence intensity relative to DMSO (% of DMSO); higher = stronger H1.0 induction, active = 140 or more
Procedure, shortened: as §1
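For H1.0 immunofluorescence intensity relative to DMSO in this document: TDF is a line of transformed human dermal fibroblasts of mesenchymal origin.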
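For cell number relative to DMSO in this document: TDF denotes transformed human dermal fibroblasts of mesenchymal origin.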

Structure (SMILES) | cell number (HCC1569 [1]) | cell number (TDF [2]) | H1.0 immunofluorescence intensity (TDF [3]) | H1.0 immunofluorescence intensity (HCC1569 [4])
Cc1ccc(-c2nn(C(C)(C)C)c3ncnc(N)c23)cc1 | 69.8 | 109 | 94.8 (inactive) | 188 (active)
O=C(CCNNC(=O)c1ccncc1)NCc1ccccc1 [Nialamide] | 102.5 ± 0.38 | 103 ± 2.9 | 92.2 (inactive) | 100 (inactive)
CC(=O)NCCc1c(Cc2ccccc2)[nH]c2ccccc12 [N-[2-(2-benzyl-1H-indol-3-yl)ethyl]acetamide] | 101 | 92.4 | 104 (inactive) | 98.9 (inactive)
COc1ccc2c3c1OC1CC(O)C=CC31CCN(C)C2 (stereo not given) [Galanthamine] | 101 | 110 | 94 (inactive) | 94.8 (inactive)
COc1ccccc1N1CCN(CCN2C(=O)CC3(CCCC3)CC2=O)CC1.Cl.Cl [BMY 7378 dihydrochloride] | 98.3 | 98.9 | 90.3 (inactive) | 89.9 (inactive)
C#CC1(O)CCC2C3CCC4=CC(=O)CCC4C3CCC21C (stereo not given) [Norethindrone] | 96.5 | 91 | 99.5 (inactive) | 109 (inactive)
NC(=O)c1ccc2[nH]ccc2c1 | 108 | 97.1 | 101 (inactive) | 94.2 (inactive)
O=NN(CCCl)C(=O)NC1CCCCC1 [Lomustine] | 104 | 85 | 102 (inactive) | 99.7 (inactive)
COc1ccc(CNC(=O)c2sc3nc(C)cc(C)c3c2N)cc1 | 100 | 102 | 97.5 (inactive) | 101 (inactive)
CC[C@@]1(O)C(=O)OCc2c1cc1n(c2=O)Cc2cc3c(CN(C)C)c(O)ccc3nc2-1 | 61.3 | 26.3 | 129 (active) | 142 (active)
NC(CO)(CO)CO.O=C(c1ccccc1)c1ccc2n1CCC2C(=O)O (stereo not given) [Ketorolac tris salt] | 101 | 111 | 94.5 (inactive) | 94.1 (inactive)
CCCCCCCCCCCCCCC(O)C(O)C(N)CO (stereo not given) [Phytosphingosine] | 98.8 | 75.6 | 124 (active) | 104 (inactive)
O=C1Nc2ccc(Br)cc2C1=Cc1cc2c([nH]1)CCCC2 [VEGF Receptor 2 Kinase Inhibitor II] | 94 | 114 | 76.2 (inactive) | 190 (active)
Cc1ccc(S(=O)(=O)NC(=O)NN2CC3CCCC3C2)cc1 (stereo not given) [Gliclazide] | 101 | 106 | 89 (inactive) | 114 (inactive)
CCOC(=O)C(C)(C)Oc1ccc(Cl)cc1 [Clofibrate] | 102 ± 2.9 | 99.8 ± 6.2 | 99.5 (inactive) | 94.7 (inactive)
NC(CCCP(=O)(O)O)C(=O)O (racemic) | 103 | 105 | 94 (inactive) | 93.7 (inactive)
CCOC(=O)[C@H](CCc1ccccc1)N[C@@H](C)C(=O)N1CCC[C@H]1C(=O)O.O=C(O)C=CC(=O)O | 102 | 99.6 | 91 (inactive) | 100 (inactive)
C[n+]1cc2c3c(ccc2c2ccc4cc5c(cc4c21)OCO5)OCO3 [Sanguinarine] | 93.5 | 93.6 | 98.2 (inactive) | 114 (inactive)
COc1cc(C=C(C#N)C(=O)c2ccc(O)c(O)c2)cc(I)c1O [I-OMe-Tyrphostin AG 538] | 97.2 | 102 | 102 (inactive) | 106 (inactive)
C1COC(NC(C2CC2)C2CC2)=N1.O=P(O)(O)O [Rilmenidine phosphate] | 101 | 110 | 88.5 (inactive) | 103 (inactive)
Cl.c1ccc(C2CN3CCSC3=N2)cc1 (stereo not given) [Tetramisole hydrochloride] | 99.8 | 114 | 91.7 (inactive) | 105 (inactive)
CCn1cc(C(=O)O)c(=O)c2cc(F)c(N3CCNCC3)nc21 [Enoxacin] | 105 | 91.3 | 98.8 (inactive) | 106 (inactive)
c1ccc(-c2[nH]ncc2-c2ccnc3ccccc23)nc1 [TGF-b RI Kinase Inhibitor] | 102 | 103 | 91 (inactive) | 110 (inactive)
CC1CN(S(=O)(=O)c2cccc3cnccc23)CCN1.Cl.Cl (stereo not given) | 111 | 109 | 86.2 (inactive) | 81.1 (inactive)
CNc1nccc(-c2cccnc2Oc2cc(C(=O)Nc3cccc(C(F)(F)F)c3)ccc2C)n1 | 82.3 | 103 | 92.9 (inactive) | 102 (inactive)

Structure (SMILES) | cell number (HCC1569 [1]) | cell number (TDF [2]) | H1.0 immunofluorescence intensity (TDF [3]) | H1.0 immunofluorescence intensity (HCC1569 [4])
COc1ccc(Cl)cc1NC(=O)Nc1cc(C)nc2ccccc12 [N-(5-Chloro-2-methoxyphenyl)-N'-(2-methyl-4-quinolinyl)urea] | 90 | 103 | 104 (inactive) | 148 (active)
COc1cc2nccc(Oc3ccc(NC(=O)Nc4cc(C)on4)c(Cl)c3)c2cc1OC [Tivozanib] | 79.2 | 101 | 99 (inactive) | 116 (inactive)
NS(=O)(=O)c1cc2c(cc1Cl)NCNS2(=O)=O [Hydrochlorothiazide] | 105 | 107 | 90.9 (inactive) | 89.9 (inactive)
CCOC(=O)C=C(C)C=CC=C(C)C=Cc1c(C)cc(OC)c(C)c1C [Etretinate] | 104 | 97.6 | 101 (inactive) | 115 (inactive)
O=C(C=Cc1ccc(O)c(O)c1)OC1CC(O)(C(=O)O)CC(O)C1O (stereo not given) [Chlorogenic acid] | 100 | 98.2 | 103 (inactive) | 100 (inactive)
O=C(Nc1ccc(S(=O)(=O)Nc2nccs2)cc1)C(c1ccccc1)c1ccccc1 | 93.6 | 105 | 86 (inactive) | 108 (inactive)
Cl.Nc1c2c(nc3ccccc13)CCCC2 [9-Amino-1,2,3,4-tetrahydroacridine hydrochloride] | 105 | 103 | 94.8 (inactive) | 94.2 (inactive)
c1cc(-c2cnn3cc(-c4ccc(OCCN5CCCCC5)cc4)cnc23)ccn1 [AMPK Inhibitor,                  Compound C] | 102 | 102 | 85.8 (inactive) | 106 (inactive)
CCCCCC(O)C=CC1C(O)CC2CC(=CCCCC(=O)O)CC21 (stereo not given) [Carbacyclin] | 103 | 99.1 | 94.8 (inactive) | 100 (inactive)
CC(C)(C#N)c1cc(Cn2cncn2)cc(C(C)(C)C#N)c1 [Anastrozole] | 102 | 101 | 99.4 (inactive) | 102 (inactive)
CCN(Cc1ccncc1)C(=O)C(CO)c1ccccc1 (stereo not given) [Tropicamide] | 104 ± 5.5 | 105 ± 8.1 | 98.4 (inactive) | 100 (inactive)
CCCCCC#CCC(O)C=CC=CC=CC(O)CCCC(=O)O (stereo not given) [14,15-Dehydroleukotriene B4] | 101 | 96.7 | 105 (inactive) | 101 (inactive)
COC(=O)C1=C(C)NC(C)=C(C(=O)OCCCN2CCC(c3ccccc3)(c3ccccc3)CC2)C1c1cccc([N+](=O)[O-])c1 (stereo not given) [Niguldipine] | 88.2 | 99 | 98.5 (inactive) | 126 (inactive)
CC(C)CC(NC(=O)C(COC(C)(C)C)NC(=O)C(Cc1ccc(O)cc1)NC(=O)C(CO)NC(=O)C(Cc1c[nH]c2ccccc12)NC(=O)C(Cc1cnc[nH]1)NC(=O)C1CCC(=O)N1)C(=O)NC(CCCN=C(N)N)C(=O)N1CCCC1C(=O)NNC(N)=O (stereo not given) [Goserelin] | 100 | 105 | 94.5 (inactive) | 103 (inactive)
CCCCCCCC(=O)c1c(O)cc(O)cc1CC(=O)OCC [ethyl (3,5-dihydroxy-2-octanoylphenyl)acetate] | 104 | 106 | 96.7 (inactive) | 121 (inactive)
COCc1nc2c([nH]1)c(=O)n(C)c(=O)n2CC(C)C [8-Methoxymethyl-3-isobutyl-1-methylxanthine] | 104 | 110 | 92.4 (inactive) | 93.2 (inactive)
O=C(O)c1ccccc1Nc1ccccc1 [N-Phenylanthranilic acid] | 102 | 104 | 100 (inactive) | 97.5 (inactive)
CN1CCN(CC(=O)N2c3ccccc3C(=O)Nc3cccnc32)CC1.Cl.Cl [Pirenzepine dihydrochloride] | 107 | 121 | 97.4 (inactive) | 95.9 (inactive)
CC=CCC=CCCC(=O)C1OC1C(N)=O (stereo not given) [Cerulenin] | 92.6 | 91.5 | 97.8 (inactive) | 111 (inactive)
CCCCCC(O)C=CC1C=CC(=O)C1CC=CCCCC(=O)O (stereo not given) [Prostaglandin A2] | 103 | 110 | 95.6 (inactive) | 104 (inactive)
CC12CCC3c4ccc(O)cc4CCC3C1CCC2O (stereo not drawn) [beta-Estradiol] | 90.6 | 89.3 | 101 (inactive) | 95.3 (inactive)
CCOC(=O)[C@@H](N)CCC(=O)N[C@@H](CSCc1ccccc1)C(=O)N[C@@H](C(=O)OCC)c1ccccc1 | 97.6 | 100 | 92.9 (inactive) | 109 (inactive)
CCCCCCCCCCCCCCCC(O)C(N)CO (racemic) [DL-Dihydrosphingosine] | 103 | 101 | 96.2 (inactive) | 100 (inactive)
Cc1[nH]c(=O)c(C#N)cc1-c1ccncc1 [Milrinone] | 103 ± 3.6 | 108 ± 13 | 92.3 (inactive) | 103 (inactive)
O=C(O)CN(CCN(CC(=O)O)CC(=O)O)CCN(CC(=O)O)CC(=O)O [Diethylenetriaminepentaacetic acid] | 95.4 | 104 | 95.1 (inactive) | 94.6 (inactive)
